Among the data in article PMC5540273 (PLoS ONE, 2017) are Kd values, retold here.

Molecules are shown by their SMILES.
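Note: kd values determined as follow-up on hits from a single-replicate KINOMEscan panel screen.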

In this experiment the test system is T1, RSK4(Kin.Dom.2-C-terminal).
T1 construct: gene RPS6KA6
`Nc1nc(-c2ccccc2F)c(-c2ccnc3ccccc23)s1` [GW560459] showed a Kd of 28 nM.

`OCCCNc1nccc(-c2c(-c3cccc(C(F)(F)F)c3)nn3cc(C(F)(F)F)ccc23)n1` [GW630813] returned a dissociation constant (Kd) of 2700 nM. Compared with the last compound, the Kd is about 96-fold higher.

As for `CCc1nc(-c2cccc(C)c2)c(-c2ccncc2)s1`, binding was characterised by a dissociation constant (Kd) of 120 nM.

A word on the Kd: it is the equilibrium constant for the complex coming apart. Lower therefore signals a tighter complex.
